Assay results from publication PMC9911399, “Two distinct binding modes provide the RNA-binding protein RbFox with extraordinary sequence specificity”.
Numbering of substitutions follows the chain as printed; changes in the protein carry UniProt numbers. The full ranking holds about 16,000 sequences; the median of “ka relative to ugcaugu” is about 0.096, and the highest 2% start at about 0.35. For the sample, the highest values were picked, then their nearest neighbours and some sequences at random.

B1: AGGUGCA (DNA:RNA)
RNA: GGGAGACCGGAAUUCAGAUUGUCCAGGUGCAUUAAAUCCCGUCGUAGCCACCA
DNA 1: CAATCTGAATTCCGGTCTCCC
DNA 2: TGGTGGCTACGACGGGATT
B2: GUAUUCU (DNA:RNA)
RNA: B1 RNA with A25G, G26U, G27A, G29U, A31U
DNA 1: CAATCTGAATTCCGGTCTCCC
DNA 2: TGGTGGCTACGACGGGATT
B3: UCCUAGU (DNA:RNA)
RNA: B1 RNA with A25U, G26C, G27C, G29A, C30G, A31U
DNA 1: CAATCTGAATTCCGGTCTCCC
DNA 2: TGGTGGCTACGACGGGATT
B4: UUCUCAG (DNA:RNA)
RNA: B1 RNA with A25U, G26U, G27C, G29C, C30A, A31G
DNA 1: CAATCTGAATTCCGGTCTCCC
DNA 2: TGGTGGCTACGACGGGATT
B5: CGGCGAA (DNA:RNA)
RNA: B1 RNA with A25C, U28C, C30A
DNA 1: CAATCTGAATTCCGGTCTCCC
DNA 2: TGGTGGCTACGACGGGATT
B6: GUUUAAG (DNA:RNA)
RNA: B1 RNA with A25G, G26U, G27U, G29A, C30A, A31G
DNA 1: CAATCTGAATTCCGGTCTCCC
DNA 2: TGGTGGCTACGACGGGATT
B7: UCCCAUG (DNA:RNA)
RNA: GGGAGACCGGAAUUCAGAUUGUCCUCCCAUGUUAAAUCCCGUCGUAGCCACCA
DNA 1: CAATCTGAATTCCGGTCTCCC
DNA 2: TGGTGGCTACGACGGGATT
B8: GGAAUCG (DNA:RNA)
RNA: B1 RNA with A25G, G27A, U28A, G29U, A31G
DNA 1: CAATCTGAATTCCGGTCTCCC
DNA 2: TGGTGGCTACGACGGGATT
B9: GGCGAUG (DNA:RNA)
RNA: B7 RNA with U25G, C26G, C28G
DNA 1: CAATCTGAATTCCGGTCTCCC
DNA 2: TGGTGGCTACGACGGGATT
B10: GUCGAUG (DNA:RNA)
RNA: B7 RNA with U25G, C26U, C28G
DNA 1: CAATCTGAATTCCGGTCTCCC
DNA 2: TGGTGGCTACGACGGGATT
B11: GAUGUCG (DNA:RNA)
RNA: B1 RNA with A25G, G26A, G27U, U28G, G29U, A31G
DNA 1: CAATCTGAATTCCGGTCTCCC
DNA 2: TGGTGGCTACGACGGGATT
B12: CGUCCCG (DNA:RNA)
RNA: B1 RNA with A25C, G27U, U28C, G29C, A31G
DNA 1: CAATCTGAATTCCGGTCTCCC
DNA 2: TGGTGGCTACGACGGGATT
B13: GUCGUCG (DNA:RNA)
RNA: B7 RNA with U25G, C26U, C28G, A29U, U30C
DNA 1: CAATCTGAATTCCGGTCTCCC
DNA 2: TGGTGGCTACGACGGGATT
B14: CGCGUAA (DNA:RNA)
RNA: B1 RNA with A25C, G27C, U28G, G29U, C30A
DNA 1: CAATCTGAATTCCGGTCTCCC
DNA 2: TGGTGGCTACGACGGGATT
B15: AACGAAC (DNA:RNA)
RNA: B7 RNA with U25A, C26A, C28G, U30A, G31C
DNA 1: CAATCTGAATTCCGGTCTCCC
DNA 2: TGGTGGCTACGACGGGATT
B16: UAAUUGU (DNA:RNA)
RNA: B1 RNA with A25U, G26A, G27A, G29U, C30G, A31U
DNA 1: CAATCTGAATTCCGGTCTCCC
DNA 2: TGGTGGCTACGACGGGATT
B17: GGCUGUC (DNA:RNA)
RNA: B1 RNA with A25G, G27C, C30U, A31C
DNA 1: CAATCTGAATTCCGGTCTCCC
DNA 2: TGGTGGCTACGACGGGATT
B18: AUUCUUA (DNA:RNA)
RNA: B1 RNA with G26U, G27U, U28C, G29U, C30U
DNA 1: CAATCTGAATTCCGGTCTCCC
DNA 2: TGGTGGCTACGACGGGATT
B19: CCCUGCA (DNA:RNA)
RNA: B1 RNA with A25C, G26C, G27C
DNA 1: CAATCTGAATTCCGGTCTCCC
DNA 2: TGGTGGCTACGACGGGATT
B20: UGCAUAU (DNA:RNA)
RNA: B7 RNA with C26G, C28A, A29U, U30A, G31U
DNA 1: CAATCTGAATTCCGGTCTCCC
DNA 2: TGGTGGCTACGACGGGATT
B21: UGCCAUC (DNA:RNA)
RNA: B7 RNA with C26G, G31C
DNA 1: CAATCTGAATTCCGGTCTCCC
DNA 2: TGGTGGCTACGACGGGATT
B22: CUGCAUA (DNA:RNA)
RNA: B7 RNA with U25C, C26U, C27G, G31A
DNA 1: CAATCTGAATTCCGGTCTCCC
DNA 2: TGGTGGCTACGACGGGATT
B23: CUGCAUG (DNA:RNA)
RNA: B7 RNA with U25C, C26U, C27G
DNA 1: CAATCTGAATTCCGGTCTCCC
DNA 2: TGGTGGCTACGACGGGATT
B24: UGCCAUA (DNA:RNA)
RNA: B7 RNA with C26G, G31A
DNA 1: CAATCTGAATTCCGGTCTCCC
DNA 2: TGGTGGCTACGACGGGATT
B25: UGCCAUG (DNA:RNA)
RNA: B7 RNA with C26G
DNA 1: CAATCTGAATTCCGGTCTCCC
DNA 2: TGGTGGCTACGACGGGATT
B26: UGCAUGU (DNA:RNA)
RNA: B7 RNA with C26G, C28A, A29U, U30G, G31U
DNA 1: CAATCTGAATTCCGGTCTCCC
DNA 2: TGGTGGCTACGACGGGATT
B27: UGCAUUU (DNA:RNA)
RNA: B7 RNA with C26G, C28A, A29U, G31U
DNA 1: CAATCTGAATTCCGGTCTCCC
DNA 2: TGGTGGCTACGACGGGATT
B28: CGCGCUA (DNA:RNA)
RNA: B1 RNA with A25C, G27C, U28G, G29C, C30U
DNA 1: CAATCTGAATTCCGGTCTCCC
DNA 2: TGGTGGCTACGACGGGATT
B29: AUACCAG (DNA:RNA)
RNA: B7 RNA with U25A, C26U, C27A, A29C, U30A
DNA 1: CAATCTGAATTCCGGTCTCCC
DNA 2: TGGTGGCTACGACGGGATT
B30: CCAGGGG (DNA:RNA)
RNA: B7 RNA with U25C, C27A, C28G, A29G, U30G
DNA 1: CAATCTGAATTCCGGTCTCCC
DNA 2: TGGTGGCTACGACGGGATT
B31: CUUGUUU (DNA:RNA)
RNA: B7 RNA with U25C, C26U, C27U, C28G, A29U, G31U
DNA 1: CAATCTGAATTCCGGTCTCCC
DNA 2: TGGTGGCTACGACGGGATT

These binders were tested against T1, RBFOX1 RRM RbFoxmut (Fox-RRM*) (Homo sapiens, UniProt Q9NWB1 109-208, R118D;E147R;N151S;E152T) (assay: EMSA; HiTS-Eq, 1 nM pool, 10 min; buffer printed only for the single-RNA assays: 10 mM Tris pH 7.5, 150 mM NaCl, 3.4 mM EDTA, 0.001% NP-40, 30 C). Details: tags: His6 N-terminal (pET28a); label: 5' 32P.
T1 sequence: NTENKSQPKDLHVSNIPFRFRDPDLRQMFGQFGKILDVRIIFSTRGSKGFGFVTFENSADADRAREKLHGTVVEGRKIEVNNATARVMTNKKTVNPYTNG
Method in brief: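 Purified wild-type or mutant RbFox RRM at increasing concentrations was equilibrated with 1 nM of 5′-radiolabelled RNA carrying 7 randomized nucleotides for 10 min in 50 µL. Unbound RNA was separated by 8% native PAGE and sequenced. Relative association constants came from read-count changes of each RNA species compared with the control reaction, normalised to the cognate motif.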

First: B1
Second: B2
The binding signal of the first is higher: 0.21 KA relative to UGCAUGU for the first, 0.0952 KA relative to UGCAUGU for the second.

First: B3
Second: B4
The binding signal of the first is higher: 0.117 KA relative to UGCAUGU for the first, 0.0887 KA relative to UGCAUGU for the second.

First: B5
Second: B6
The binding signal of the first is lower: 0.0938 KA relative to UGCAUGU for the first, 0.131 KA relative to UGCAUGU for the second.

First: B7
Second: B8
The binding signal of the first is lower: 0.0994 KA relative to UGCAUGU for the first, 0.387 KA relative to UGCAUGU for the second.

First: B9
Second: B10
The binding signal of the first is higher: 0.404 KA relative to UGCAUGU for the first, 0.141 KA relative to UGCAUGU for the second.

Compared with B11, B12 is lower in binding signal: 0.145 KA relative to UGCAUGU for the first, 0.0717 KA relative to UGCAUGU for the second.

Compared with B13, B14 is lower in binding signal: 0.15 KA relative to UGCAUGU for the first, 0.114 KA relative to UGCAUGU for the second.

First: B15
Second: B16
The binding signal of the first is lower: 0.0568 KA relative to UGCAUGU for the first, 0.0755 KA relative to UGCAUGU for the second.

Compared with B17, B18 is lower in binding signal: 0.211 KA relative to UGCAUGU for the first, 0.13 KA relative to UGCAUGU for the second.

First: B19
Second: B20
The binding signal of the first is higher: 0.186 KA relative to UGCAUGU for the first, 0.178 KA relative to UGCAUGU for the second.

Compared with B21, B22 is lower in binding signal: 0.208 KA relative to UGCAUGU for the first, 0.144 KA relative to UGCAUGU for the second.

First: B23
Second: B24
The binding signal of the first is higher: 1.34 KA relative to UGCAUGU for the first, 0.122 KA relative to UGCAUGU for the second.

Compared with B25, B26 is higher in binding signal: 0.509 KA relative to UGCAUGU for the first, 1 KA relative to UGCAUGU for the second.

First: B27
Second: B28
The binding signal of the first is higher: 0.137 KA relative to UGCAUGU for the first, 0.103 KA relative to UGCAUGU for the second.

First: B29
Second: B30
The binding signal of the first is higher: 0.122 KA relative to UGCAUGU for the first, 0.0555 KA relative to UGCAUGU for the second.

With B31 the binding signal was 0.0932 KA relative to UGCAUGU.
